# Reference: the supplement of paper PMC9844399
# Counter-ions that a name gives are not always drawn.
# Test system: HeLa
# Test: nuclear count per well, robust Z-score vs DMSO; higher = more cells (less toxicity)
# Conditions: 10 µM; 6 h
# 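Throughout, for MALAT1 nuclear FISH intensity, robust Z-score vs DMSO: High-content confocal imaging of branched-DNA amplified FISH in 384-well plates, Hoechst-defined nuclei, score is well value minus plate DMSO median over DMSO robust SD, four wells per compound.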
# 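Throughout, for nuclear count per well, robust Z-score vs DMSO: Hoechst-stained nuclei counted by automated confocal imaging of four fields per well in 384-well plates, with the robust Z-score based on the per-plate DMSO median and robust SD.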
row,Structure (SMILES),nuclear count per well
1,CN(C)CC/C=C1/c2ccccc2Sc2ccc(Cl)cc21 [Chlorprothixene],0.224
2,COc1ccc(OC)c(C(O)CNC(=O)CN)c1 (centres undefined),0.762
3,CN(C)CCCN1c2ccccc2Sc2ccc(Cl)cc21 [Chlorpromazine hydrochloride],0.508
4,CC(C)(O)c1ccccc1CC[C@@H](SCC1(CC(=O)O)CC1)c1cccc(/C=C/c2ccc3ccc(Cl)cc3n2)c1,-0.315
5,NCCc1c[nH]cn1 [Histamine],0.741
6,C1COC(NC(C2CC2)C2CC2)=N1 [Rilmenidine],1.67
7,CCCCC/C=C\C/C=C\C/C=C\C/C=C\CCCC(=O)OC(CO)CO [2-Arachidonoylglycerol],-1.06
8,CCCCC/C=C\C/C=C\CCCCCCCC(=O)O [Linoleic acid],-0.54
9,COC(=O)[C@@H]1CC2=CC(=O)CC[C@]2(C)[C@@]23O[C@@H]2C[C@@]2(C)[C@@H](CC[C@@]24CCC(=O)O4)[C@H]13 [Eplerenone],0.279
10,COc1cc2c(cc1OC)C(=O)C(CC1CCN(Cc3ccccc3)CC1)C2 (centres undefined),-1.41
11,Fc1ccc([C@@H]2CCNC[C@H]2COc2ccc3c(c2)OCO3)cc1 [Paroxetine hydrochloride hemihydrate],-0.809
12,CC(=O)O[C@H]1C(=O)[C@@]2(C)[C@H]([C@H](OC(=O)c3ccccc3)[C@]3(O)C[C@H](OC(=O)[C@H](O)[C@@H](NC(=O)c4ccccc4)c4ccccc4)C(C)=C1C3(C)C)[C@]1(OC(C)=O)CO[C@@H]1C[C@@H]2O [Taxol = Paclitaxel],-2.61
13,COc1ccc2cc3[n+](cc2c1OC)CCc1cc2c(cc1-3)OCO2 [Berberine chloride form],-1.49
14,OCCOCCN1CCN(C2=Nc3ccccc3Sc3ccccc32)CC1 [Quetiapine hemifumarate salt],-1.01
15,OC[C@@H](O)[C@H](O)[C@@H](O)CO [Xylitol],0.858
16,O=C1CN2Cc3c(ccc(Cl)c3Cl)N=C2N1 [Anagrelide],0.771
17,"CCCCCCCCCCC/C=C\C/C=C\CCCC(=O)O [Eicosa-5,8-dienoic acid (20:2 n-12)]",-0.432
18,CCOC(=O)[C@H](CCc1ccccc1)N[C@@H](C)C(=O)N1Cc2cc(OC)c(OC)cc2C[C@H]1C(=O)O,-0.0857
19,N=C(N)Nc1ccc(C(=O)Oc2ccc3cc(C(=N)N)ccc3c2)cc1 [Nafamostat mesylate],-2.43
20,CCCCCCCC/C=C\C/C=C\C/C=C\CCCC(=O)NCCO [Mead ethanolamide],-0.6

row,Structure (SMILES),nuclear count per well
1,COc1ccc([C@H]2Sc3ccccc3N(CCN(C)C)C(=O)[C@H]2OC(C)=O)cc1,0.209
2,COc1ccc(C[C@H](N)C(=O)N[C@H]2[C@@H](O)[C@H](n3cnc4c(N(C)C)ncnc43)O[C@@H]2CO)cc1 [Puromycin.2HCl],-7.39
3,Cn1c(=O)n(-c2ccc(C(C)(C)C#N)cc2)c2c3cc(-c4cnc5ccccc5c4)ccc3ncc21,0.426
4,COC(=O)C1=CO[C@@H](O)[C@@H]2C(CO)=CC[C@H]12 [Genipin],-1.29
5,CCCCCCCCCCCCCCC[C@@H](O)[C@@H](N)CO [Dihydrosphingosine],0.706
6,Nc1ncnc2c1c(I)cn2[C@@H]1O[C@H](CO)[C@@H](O)[C@H]1O [5-Iodotubercidin],-7.72
7,N[C@@H]1CONC1=O [Cycloserine],0.653
8,CCCCc1oc2ccccc2c1C(=O)c1cc(I)c(OCCN(CC)CC)c(I)c1 [Amiodarone hydrochloride],-0.0773
9,CN1CCN2c3ncccc3Cc3ccccc3C2C1 (centres undefined) [Mirtazapine],0.384
10,"CC(C)=C1CCC(C)CC1=O (single isomer, unassigned; (+)) [(+)-Pulegone]",0.24
11,Nc1ccn([C@@H]2O[C@H](CO)[C@@H](O)C2(F)F)c(=O)n1,-0.0938
12,O=C(O)c1ccccc1Nc1ccccc1 [N-Phenylanthranilic acid],-2.93
13,CC(C)(C)NC(=O)[C@H]1CC[C@H]2[C@@H]3CC[C@H]4NC(=O)C=C[C@]4(C)[C@H]3CC[C@]12C [Finasteride],0.166
14,CC(=O)N[C@H]1[C@H]([C@H](O)[C@H](O)CO)OC(C(=O)O)=C[C@@H]1NC(=N)N [Zanamivir],0.491
15,O=P(O)(O)C(O)(Cn1ccnc1)P(=O)(O)O [Zoledronic acid],0.461
16,c1ccc2c(c1)CCCC2C1=NCCN1 (centres undefined),0.0582
17,N=C(NC(=O)c1nc(Cl)c(N)nc1N)Nc1ccccc1 [Phenamil],0.859
18,CN(C)[C@@H]1C(O)=C(C(N)=O)C(=O)[C@@]2(O)C(O)=C3C(=O)c4c(O)cccc4[C@@](C)(O)[C@H]3C[C@@H]12 [Tetracycline],0.0456
19,CCCCC/C=C\CC1OC1C/C=C\C/C=C\CCCC(=O)O (centres undefined),-0.0982

# Test system: HeLa
# Test: MALAT1 nuclear FISH intensity, robust Z-score vs DMSO; higher = more nuclear MALAT1 lncRNA, active = -3 or less
# Conditions: 10 µM; 6 h
row,Structure (SMILES),MALAT1 nuclear FISH intensity
1,CN(C)CC/C=C1/c2ccccc2Sc2ccc(Cl)cc21 [Chlorprothixene],0.487 (inactive)
2,COc1ccc(OC)c(C(O)CNC(=O)CN)c1 (centres undefined),-0.425 (inactive)
3,CN(C)CCCN1c2ccccc2Sc2ccc(Cl)cc21 [Chlorpromazine hydrochloride],0.447 (inactive)
4,CC(C)(O)c1ccccc1CC[C@@H](SCC1(CC(=O)O)CC1)c1cccc(/C=C/c2ccc3ccc(Cl)cc3n2)c1,0.559 (inactive)
5,NCCc1c[nH]cn1 [Histamine],-0.47 (inactive)
6,C1COC(NC(C2CC2)C2CC2)=N1 [Rilmenidine],-0.23 (inactive)
7,CCCCC/C=C\C/C=C\C/C=C\C/C=C\CCCC(=O)OC(CO)CO [2-Arachidonoylglycerol],-1.05 (inactive)
8,CCCCC/C=C\C/C=C\CCCCCCCC(=O)O [Linoleic acid],-0.23 (inactive)
9,COC(=O)[C@@H]1CC2=CC(=O)CC[C@]2(C)[C@@]23O[C@@H]2C[C@@]2(C)[C@@H](CC[C@@]24CCC(=O)O4)[C@H]13 [Eplerenone],1.14 (inactive)
10,COc1cc2c(cc1OC)C(=O)C(CC1CCN(Cc3ccccc3)CC1)C2 (centres undefined),0.373 (inactive)
11,Fc1ccc([C@@H]2CCNC[C@H]2COc2ccc3c(c2)OCO3)cc1 [Paroxetine hydrochloride hemihydrate],0.979 (inactive)
12,CC(=O)O[C@H]1C(=O)[C@@]2(C)[C@H]([C@H](OC(=O)c3ccccc3)[C@]3(O)C[C@H](OC(=O)[C@H](O)[C@@H](NC(=O)c4ccccc4)c4ccccc4)C(C)=C1C3(C)C)[C@]1(OC(C)=O)CO[C@@H]1C[C@@H]2O [Taxol = Paclitaxel],-0.638 (inactive)
13,COc1ccc2cc3[n+](cc2c1OC)CCc1cc2c(cc1-3)OCO2 [Berberine chloride form],-1.83 (inactive)
14,OCCOCCN1CCN(C2=Nc3ccccc3Sc3ccccc32)CC1 [Quetiapine hemifumarate salt],-0.474 (inactive)
15,OC[C@@H](O)[C@H](O)[C@@H](O)CO [Xylitol],-0.295 (inactive)
16,O=C1CN2Cc3c(ccc(Cl)c3Cl)N=C2N1 [Anagrelide],0.344 (inactive)
17,"CCCCCCCCCCC/C=C\C/C=C\CCCC(=O)O [Eicosa-5,8-dienoic acid (20:2 n-12)]",1.05 (inactive)
18,CCOC(=O)[C@H](CCc1ccccc1)N[C@@H](C)C(=O)N1Cc2cc(OC)c(OC)cc2C[C@H]1C(=O)O,0.383 (inactive)

row,Structure (SMILES),MALAT1 nuclear FISH intensity
1,N=C(N)Nc1ccc(C(=O)Oc2ccc3cc(C(=N)N)ccc3c2)cc1 [Nafamostat mesylate],0.513 (inactive)
2,CCCCCCCC/C=C\C/C=C\C/C=C\CCCC(=O)NCCO [Mead ethanolamide],-0.149 (inactive)
3,COc1ccc([C@H]2Sc3ccccc3N(CCN(C)C)C(=O)[C@H]2OC(C)=O)cc1,-0.075 (inactive)
4,COc1ccc(C[C@H](N)C(=O)N[C@H]2[C@@H](O)[C@H](n3cnc4c(N(C)C)ncnc43)O[C@@H]2CO)cc1 [Puromycin.2HCl],2.03 (inactive)
5,Cn1c(=O)n(-c2ccc(C(C)(C)C#N)cc2)c2c3cc(-c4cnc5ccccc5c4)ccc3ncc21,0.283 (inactive)
6,COC(=O)C1=CO[C@@H](O)[C@@H]2C(CO)=CC[C@H]12 [Genipin],-1.28 (inactive)
7,CCCCCCCCCCCCCCC[C@@H](O)[C@@H](N)CO [Dihydrosphingosine],0.974 (inactive)
8,Nc1ncnc2c1c(I)cn2[C@@H]1O[C@H](CO)[C@@H](O)[C@H]1O [5-Iodotubercidin],-6.75 (active)
9,N[C@@H]1CONC1=O [Cycloserine],-1.65 (inactive)
10,CCCCc1oc2ccccc2c1C(=O)c1cc(I)c(OCCN(CC)CC)c(I)c1 [Amiodarone hydrochloride],-0.769 (inactive)
11,CN1CCN2c3ncccc3Cc3ccccc3C2C1 (centres undefined) [Mirtazapine],-0.438 (inactive)
12,"CC(C)=C1CCC(C)CC1=O (single isomer, unassigned; (+)) [(+)-Pulegone]",-1.33 (inactive)
13,Nc1ccn([C@@H]2O[C@H](CO)[C@@H](O)C2(F)F)c(=O)n1,2.27 (inactive)
14,O=C(O)c1ccccc1Nc1ccccc1 [N-Phenylanthranilic acid],1.66 (inactive)
15,CC(C)(C)NC(=O)[C@H]1CC[C@H]2[C@@H]3CC[C@H]4NC(=O)C=C[C@]4(C)[C@H]3CC[C@]12C [Finasteride],-0.225 (inactive)
16,CC(=O)N[C@H]1[C@H]([C@H](O)[C@H](O)CO)OC(C(=O)O)=C[C@@H]1NC(=N)N [Zanamivir],0.223 (inactive)
17,O=P(O)(O)C(O)(Cn1ccnc1)P(=O)(O)O [Zoledronic acid],-0.895 (inactive)
